Compounds with a hit are over-represented: about 2.9% of the library has one in this group of screens.
Cardio protect: cardioprotection against H2O2-induced cell death, primary screen, uHTS, H9c2 cells, ATPLite luminescence | H9c2 cardiomyocytes, H2O2 injury protection, 2 h | protection from H2O2 cell death, % at 20 µM | 360,000 compounds, 0.63% hits | AID 588492, 2011;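 active = compounds giving at least 50% protection of heart cells from peroxide-induced death in the single-dose screen, raw or plate-pattern-corrected value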;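 note: 0% = DMSO wells with peroxide and 100% = DMSO wells without peroxide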
TAG inh: inhibitors of triacylglycerol accumulation, primary screen, cell-based, uHTS, fluorescence, H9c2. inhibition, % at 12.5 µM. 230,000 compounds, 0.66% hits. H9c2 cells, Nile Red lipid (TAG) fluorescence; cells loaded with 200 µM oleic acid;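 active = pattern-corrected inhibition of lipid staining of at least 50% with the nuclear-stain viability signal not falling by more than 50%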;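 note: 0% = DMSO wells and 100% = triacsin C control wells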
A3G deaminase: APOBEC3G DNA deaminase inhibitors, primary screen, biochemical, fluorescence, single-stranded DNA substrate, uHTS; inhibition, % at 20 µM; DNA dC->dU-editing enzyme APOBEC-3G (Homo sapiens), Q9HC16; recombinant A3G, ssDNA deamination FAM/TAMRA fluorescence; AID 493012, 2011; 330,000 compounds, 0.28% hits;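 active = inhibition of at least 40% at 20 µM, with no more than 30% in the related APOBEC3A deaminase screen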;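 note: plate controls were DMSO wells with A3G for no effect and wells lacking A3G enzyme for full effect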
Target sequence (Q9HC16 whole entry, looked up): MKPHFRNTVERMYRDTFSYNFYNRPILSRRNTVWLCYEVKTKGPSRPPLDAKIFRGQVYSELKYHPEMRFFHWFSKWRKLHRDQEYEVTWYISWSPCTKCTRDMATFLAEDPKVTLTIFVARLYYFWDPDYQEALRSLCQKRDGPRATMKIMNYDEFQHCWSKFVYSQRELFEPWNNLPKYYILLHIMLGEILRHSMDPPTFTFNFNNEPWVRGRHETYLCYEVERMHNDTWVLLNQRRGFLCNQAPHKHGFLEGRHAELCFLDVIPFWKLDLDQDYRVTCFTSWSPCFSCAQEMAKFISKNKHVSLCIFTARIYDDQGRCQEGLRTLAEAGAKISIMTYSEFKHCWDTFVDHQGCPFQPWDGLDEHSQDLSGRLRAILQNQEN
PfGluPho inh: PfG6PD enzyme inhibitors, primary screen, biochemical, fluorescence intensity, uHTS; PfGluPho enzyme, NADPH resazurin-diaphorase fluorescence; 350,000 compounds, 0.78% hits; inhibition, % at 20 µM; glucose-6-phosphate dehydrogenase-6-phosphogluconolactonase (Plasmodium falciparum 3D7); AID 504690, 2011;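 active = inhibition reaching at least a set limit at 20 µM in the primary screen, cut at about 59% in these data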;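 note: 0% = DMSO wells with substrate and 100% = DMSO wells lacking glucose-6-phosphate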
NadD inh: inhibitors of S. aureus NadD, primary screen, biochemical, colorimetric, uHTS | Nicotinate-nucleotide adenylyltransferase NadD (Staphylococcus aureus N315) | purified NadD enzyme, colorimetric absorbance read-out | inhibition, % at 20 µM | 360,000 compounds, 0.78% hits | AID 602399, 2012; in the data active = inhibition above about 26%
A3A deaminase: APOBEC3A ssDNA deaminase inhibitors, primary screen, selectivity assay for APOBEC3G inhibitor project, biochemical, FAM/TAMRA oligo cleavage fluorescence; DNA dC->dU-editing enzyme APOBEC-3A (Homo sapiens), P31941; recombinant A3A, FAM/TAMRA ssDNA deamination fluorescence; inhibition, % at 20 µM; 330,000 compounds, 0.41% hits;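 active = at least 40% inhibition at 20 µM here, with at most 30% in a related deaminase screen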;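 note: plate controls were A3A with DMSO for no effect and wells lacking A3A enzyme for full effect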
Target sequence (P31941 whole entry, looked up): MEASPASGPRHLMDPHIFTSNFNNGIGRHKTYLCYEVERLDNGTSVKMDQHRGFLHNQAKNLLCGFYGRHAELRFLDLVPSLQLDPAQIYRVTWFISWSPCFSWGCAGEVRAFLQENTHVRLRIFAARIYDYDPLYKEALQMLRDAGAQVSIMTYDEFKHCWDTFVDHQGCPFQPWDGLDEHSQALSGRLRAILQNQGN
NadD inh conf: inhibitors of S. aureus NadD, confirmation, biochemical, colorimetric, single concentration. purified S. aureus NadD, colorimetric enzyme assay. inhibition, % at 20 µM. 2,000 compounds, 13% hits. shares compounds with NadD inh; in the data active = inhibition mostly above about 42%, no sharp cut-off; inactive = mostly below about 42%
The depositor's hits bear a star.

How did COc1ccc2nc3sc(C(=O)NCCCN4CCc5ccccc5C4)cc3cc2c1 do in these assays?
Cardio protect: 13; A3G deaminase: 1; PfGluPho inh: 34; NadD inh: 30*; A3A deaminase: 8; NadD inh conf: 9

How did Cc1ccc(NC(=O)c2cc(-c3ccco3)nc3ccccc23)cc1S(=O)(=O)N1CCOCC1 do in these assays?
Cardio protect: 4; TAG inh: 14; A3G deaminase: 31; PfGluPho inh: 36; NadD inh: 63*; A3A deaminase: 43; NadD inh conf: 60*

Results for CCOC(=O)c1c(-c2ccc(C)cc2)csc1NC(=O)/C(C#N)=C/c1ccc(O)c(OC)c1 ?
Cardio protect: 29; TAG inh: -32; PfGluPho inh: 11; NadD inh: 59*; NadD inh conf: 41

What do the screens show for `CCOCc1nc(N)nc(N)c1-c1cccc(Cl)c1`?
Cardio protect: 0; TAG inh: -19; PfGluPho inh: 19; NadD inh: -4

How did COc1ccc(/C=N/NC(=O)c2nc(Cl)c(Cl)c(N)c2Cl)cc1COc1ccccc1F do in these assays?
Cardio protect: -2; TAG inh: -14; A3G deaminase: -3; PfGluPho inh: -10; NadD inh: 30*; A3A deaminase: 1; NadD inh conf: 7

What do the screens show for `Cc1cccc(NC(=O)COc2cccc3c2CCN(C)C3=O)c1`?
Cardio protect: 5; TAG inh: 8; A3G deaminase: 12; PfGluPho inh: 4; NadD inh: 6; A3A deaminase: 7

Results for O=C(CSc1ncnc2scc(-c3ccccc3)c12)N1CCN(Cc2ccc3c(c2)OCO3)CC1 ?
Cardio protect: 2; A3G deaminase: -4; PfGluPho inh: 2; NadD inh: 38*; A3A deaminase: 0; NadD inh conf: 15

Results for CCOc1ccccc1NC(=O)CSC1=C(C#N)C(c2ccco2)C(C(=O)Nc2nc3ccccc3s2)=C(C)N1 (stereo unspecified) ?
Cardio protect: -2; A3G deaminase: -3; PfGluPho inh: -6; NadD inh: 42*; A3A deaminase: 1; NadD inh conf: 29

How did CC1(C(=O)NCC2CC2)Cc2c(-c3ccc4c(c3)OCO4)ccnc2O1 (stereo unspecified) do in these assays?
Cardio protect: 6; TAG inh: 7; NadD inh: 3

How did Nc1ncnc2[nH]c(=S)[nH]c12 do in these assays?
Cardio protect: 2; TAG inh: 3; PfGluPho inh: 29; NadD inh: 1

How did CCc1ccccc1N1CCN(S(=O)(=O)c2cc(OC)ccc2OC)CC1 do in these assays?
Cardio protect: -14; A3G deaminase: -6; PfGluPho inh: -4; NadD inh: -5; A3A deaminase: 4

Results for CCCC(C(=O)NC1CCCC1)N(Cc1ccccc1)C(=O)c1snc(C(N)=O)c1N (stereo unspecified) ?
Cardio protect: -1; A3G deaminase: -6; PfGluPho inh: -3; NadD inh: -3; A3A deaminase: 2

Results for CCCCCCCCCCCCCCCC[n+]1ccc(/C=N/O)cc1 ?
Cardio protect: -20; A3G deaminase: 4; PfGluPho inh: 15; NadD inh: 20; A3A deaminase: 2

Results for Cc1ccc(OCC(=O)N2CCOCC2)cc1C ?
Cardio protect: -2; A3G deaminase: -4; PfGluPho inh: -13; NadD inh: 2; A3A deaminase: -2

How did CCCSC1=N/C(=C\C=C\c2ccco2)C(=O)S1 do in these assays?
Cardio protect: 5; TAG inh: 6; A3G deaminase: 71; PfGluPho inh: 25; NadD inh: 40*; A3A deaminase: 94; NadD inh conf: 24

What do the screens show for `COc1cc(NC(=O)c2cnc(N)s2)cc(C(=O)Nc2cccc(C(F)(F)F)c2)c1`?
Cardio protect: 34; TAG inh: 35; A3G deaminase: 2; PfGluPho inh: 35; NadD inh: 5; A3A deaminase: 0

What do the screens show for `CCCCCCCCCC(=O)NNC(=O)c1c(O)c2ccccc2n(CCC)c1=O`?
Cardio protect: -3; TAG inh: 4; A3G deaminase: -9; PfGluPho inh: -34; NadD inh: 38*; A3A deaminase: -3; NadD inh conf: 0

Results for COc1ccc(C(=O)CN2CCN(CCN3C(=O)c4cccc5cccc(c45)C3=O)CC2)cc1 ?
Cardio protect: 27; TAG inh: 0; A3G deaminase: 3; PfGluPho inh: 0; NadD inh: 4; A3A deaminase: 14

What do the screens show for `COc1ccc(NC(=O)c2ccc(-n3cncn3)c([N+](=O)[O-])c2)cc1`?
Cardio protect: -2; TAG inh: -1; A3G deaminase: -3; PfGluPho inh: 9; NadD inh: 0; A3A deaminase: -3

What do the screens show for `COc1ccc(COc2ccccc2C(=O)NCc2ccccc2)cc1F`?
Cardio protect: -22; A3G deaminase: -6; PfGluPho inh: 14; NadD inh: -7; A3A deaminase: 2

How did COc1ccccc1-n1c(=O)c(C#N)c(-c2ccc([N+](=O)[O-])cc2)c2cc(C(=O)c3ccccc3O)cnc21 do in these assays?
Cardio protect: -6; TAG inh: 17; A3G deaminase: -2; PfGluPho inh: 2; NadD inh: 38*; A3A deaminase: 4; NadD inh conf: 12

What do the screens show for `O=C1Nc2ccccc2C1=Nc1ccc(S(=O)(=O)Nc2nccs2)cc1`?
Cardio protect: 0; A3G deaminase: -6; PfGluPho inh: -4; NadD inh: 54*; A3A deaminase: 0; NadD inh conf: 74*

What do the screens show for `COc1ccc(Cn2c(=O)c3[nH]cnc3n(-c3ccc(C)cc3)c2=O)cc1`?
Cardio protect: -4; TAG inh: -5; A3G deaminase: 8; PfGluPho inh: -1; NadD inh: 1; A3A deaminase: 2
